Compound activity as filed in PubChem.
Methyltransferases: Primary Screen for Target Class Profiling of Small Molecule Inhibitors of Methyltransferases; purified enzyme, MTase-Glo SAH luminescence; hits give low values; calls only at 40 µM; 25,000 tested, 3.9% active; AID 1745853, 2022; call rule not given here
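Each enzyme was assayed with SAM and its substrate. SAH formation detected by MTase-Glo luminescence; single-point 40 uM screen[…].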
Calls only. The entries come from a sample that favours hits as a whole.

`Cc1ccc(NC(=O)N2Cc3c(sc4c3CCCC4)-n3cccc3C2c2ccccc2)cc1F` (configuration not stated) gave Methyltransferases inactive.
Screening CC1(C(=O)NC2CCCCCC2)Cn2c(ccc2-c2ccco2)C(=O)N1Cc1ccc(Cl)cc1 (configuration not stated) returned Methyltransferases inactive.
`Cc1cccc(C2c3cccn3-c3sc4c(c3CN2C(=O)Nc2ccc(F)cc2)CCCC4)c1` (configuration not stated) gave Methyltransferases inactive.
For CCOCCCN1C(=O)c2cc3c(OC)ccc(OC)c3n2CC1(C)C(=O)NC1CCCCC1 (configuration not stated) the results were Methyltransferases inactive.
Screening CNC(=O)c1ccccc1Nc1nc(Nc2ccc3c(c2OC)CCCC(N2CCN(CCO)CC2)C3)ncc1Cl (configuration not stated) returned Methyltransferases active.
For COc1ccc(N2CCN(CCCNC(=O)CCc3nnc4n(CC(C)C)c(=O)c5ccccc5n34)CC2)cc1 the results were Methyltransferases inactive.
CCCCNc1ncc2c(-c3ccc(CN4CCN(C)CC4)cc3)cn(C3CCC(O)CC3)c2n1 (configuration not stated) was read as Methyltransferases inactive.
COc1ccc(-c2cc3n(n2)CC(C)(C(=O)NCc2ccccc2OC)N(c2cc(C)cc(C)c2)C3=O)cc1 (configuration not stated) was read as Methyltransferases inactive.
Screening CCc1cc2c(cc3n2CC(C)(C(=O)NC2CCCCCC2)N(Cc2ccccn2)C3=O)s1 (configuration not stated) returned Methyltransferases inactive.
OC1COC(OCC2OC(OCCc3ccccc3)C(O)C(O)C2O)C(O)C1O (configuration not stated) was read as Methyltransferases active.
For C=C1CCC[C@]2(C)CC[C@@](O)(C(=C)C(=O)O)C[C@@H]12 the results were Methyltransferases inactive.
`CC1(C(=O)NC2CCCCC2)Cn2c(ccc2-c2ccco2)C(=O)N1C1CCCc2ccccc21` (configuration not stated) gave Methyltransferases inactive.
Screening CN(Cc1nccs1)c1ncnc2ccc(-c3ccc4c(c3)OCO4)cc12 returned Methyltransferases active.
`Nc1nc(NC2CC2)cc(-c2cccc(Cl)c2Cl)n1` gave Methyltransferases active.
Screening O=C1CCN(Cc2cccc(F)c2)CCCCCCN1 returned Methyltransferases inactive.
OC[C@@]1(O)CO[C@H](OC[C@H]2O[C@@H](OCCc3ccccc3)[C@H](O)[C@@H](O)[C@@H]2O)[C@@H]1O was read as Methyltransferases inactive.
Screening COC(=O)C1=CO[C@@H](O[C@@H]2O[C@H](CO)[C@@H](O)[C@H](O)[C@H]2O)[C@@H]2C(COC(C)=O)=C[C@H](O)[C@H]12 returned Methyltransferases inactive.
For COc1cc(C[C@@]2(O)CO[C@@H](c3ccc(O[C@@H]4O[C@H](CO)[C@@H](O)[C@H](O)[C@H]4O)c(OC)c3)[C@H]2CO)ccc1O the results were Methyltransferases inactive.
CC1(C(=O)NC2CCCCCC2)Cn2c(cc3sccc32)C(=O)N1Cc1cccc(Cl)c1 (configuration not stated) was read as Methyltransferases inactive.
For CC1(C)CCC(C)(C)c2cc(C#Cc3ccc(C(=O)O)cc3)ccc21 the results were Methyltransferases active.
Cc1noc2c(-c3cnn(C)c3)cc(-c3cccnc3)nc12 was read as Methyltransferases inactive.
Screening COc1ccc2c(c1)c(NC(C)=O)c1n2CC(C)(C(=O)NC2CCCCC2)N(Cc2ccco2)C1=O (configuration not stated) returned Methyltransferases inactive.
For COc1ccc(-c2cc3n(n2)CC(C)(C(=O)NCc2ccccc2OC)N(CCCc2ccccc2)C3=O)cc1 (configuration not stated) the results were Methyltransferases inactive.
For Cc1ccc(CNC(=O)Cn2nc3n(CCc4ccccc4)c(=O)c4ccccc4n3c2=O)cc1 the results were Methyltransferases inactive.
For Cc1c(OCC(F)(F)F)ccnc1CS(=O)c1nc2ccccc2[nH]1 (configuration not stated) the results were Methyltransferases active.
CC(C)Oc1ccc(CN2C(=O)c3cc4occc4n3CC2(C)C(=O)NC2CCCCCCC2)cc1 (configuration not stated) was read as Methyltransferases inactive.
C[C@H](C(=O)N1Cc2ccccc2CC2(CCN(Cc3ccncc3)C2)C1)c1ccccc1 (some centres not stated) was read as Methyltransferases inactive.
For Cc1ccc(C)c(N2CCN(S(=O)(=O)c3ccc4[nH]c(=O)[nH]c4c3)CC2)c1 the results were Methyltransferases inactive.
Screening Cc1ccc(NC(=O)Cn2c(=O)oc3cc(S(=O)(=O)N4CCCC4)ccc32)c(Br)c1 returned Methyltransferases inactive.
Screening COc1ccc2nc(C[C@@H]3C[C@@H](C(C)C)[C@H](CNC(=O)NC4CCCCC4)C=C3C)[nH]c2c1 returned Methyltransferases inactive.
